The text below walks through data of the supplement of paper PMC6897291.

In this assay the test system is RIVA. As to the kind of experiment: growth inhibition by drug alone (1 - RLU/untreated control) (fraction); higher = stronger inhibition. The settings on record: 177Lu-lilotomab satetraxetan 0 ug/ml. The method, then: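 RIVA (RI-1) ABC-DLBCL cells were pretreated or not for 18 h with 0.5 ug/ml 177Lu-lilotomab satetraxetan (600 MBq/mg), washed and seeded (3000 cells/well) on 384-well plates pre-printed with the Selleck Cambridge Cancer Compound library. Viability was read by RealTime-Glo luminescence on days 3-6 after seeding. Effect = 1 - RLU/mean RLU of the 48 untreated no-drug control wells per plate; Bliss score = (M-E)/(1-Fa).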

Take `CC(C)C(=O)Nc1ccc([N+](=O)[O-])c(C(F)(F)F)c1` [Flutamide (Eulexin)]: the “growth inhibition by drug alone” value reads like this: (10 nM, time (day): 3) 0.122; (10 nM, time (day): 4) 0.106; (10 nM, time (day): 5) 0.0768; (10 nM, time (day): 6) -0.0242; (100 nM, time (day): 3) -0.044; (100 nM, time (day): 4) 0.0232. Moreover, the “growth inhibition by drug alone” value (100 nM, time (day): 5) came to 0.0258 and the “growth inhibition by drug alone” value (100 nM, time (day): 6) is -0.0163.
In the case of `CNC(=O)c1cc(COc2nnc(Nc3ccc(Cl)cc3)c3ccoc23)ccn1` [Telatinib (BAY 57-9352)], the “growth inhibition by drug alone” value by setting is: (10 nM, time (day): 3) -0.0398; (10 nM, time (day): 4) -0.0876; (10 nM, time (day): 5) -0.128; (10 nM, time (day): 6) -0.281; (100 nM, time (day): 3) -0.214; (100 nM, time (day): 4) -0.207. For the same compound, the “growth inhibition by drug alone” value reads like this: (100 nM, time (day): 5) -0.212; (100 nM, time (day): 6) -0.315.
In the case of `Nc1nc(Cl)nc2c1ncn2[C@H]1C[C@H](O)[C@@H](CO)O1` [Cladribine], the “growth inhibition by drug alone” value was 0.0585 (10 nM, time (day): 3); 0.0126 (10 nM, time (day): 4); 0.00678 (10 nM, time (day): 5); 0.0233 (10 nM, time (day): 6); -0.00435 (100 nM, time (day): 3); 0.239 (100 nM, time (day): 4). The “growth inhibition by drug alone” value reads like this: (100 nM, time (day): 5) 0.319; (100 nM, time (day): 6) 0.387.
In the case of `CCn1c(-c2nonc2N)nc2cnc(Oc3cccc(NC(=O)c4ccc(OCCN5CCOCC5)cc4)c3)cc21`, the “growth inhibition by drug alone” value reads like this: (10 nM, time (day): 3) -0.232; (10 nM, time (day): 4) -0.237; (10 nM, time (day): 5) -0.286; (10 nM, time (day): 6) -0.351; (100 nM, time (day): 3) -0.202; (100 nM, time (day): 4) -0.237. Also, the “growth inhibition by drug alone” value was -0.215 (100 nM, time (day): 5) and -0.241 (100 nM, time (day): 6).
With `C=C1/C(=C\C=C2/CCC[C@]3(C)[C@@H]([C@H](C)/C=C/[C@H](C)C(C)C)CC[C@@H]23)C[C@@H](O)C[C@@H]1O` [Doxercalciferol (Hectorol)], the “growth inhibition by drug alone” value reads like this: (10 nM, time (day): 3) 0.187; (10 nM, time (day): 4) 0.183; (10 nM, time (day): 5) 0.177; (10 nM, time (day): 6) 0.0541; (100 nM, time (day): 3) 0.0648; (100 nM, time (day): 4) 0.127. Further, the “growth inhibition by drug alone” value reads like this: (100 nM, time (day): 5) 0.103; (100 nM, time (day): 6) 0.0636.
